From PubChem BioAssay
The list is not random: actives were taken first. Their share in the collection is about 19%.
HT1080-NT tox – qHTS for induction of synthetic lethality in tumor cells producing 2HG: qHTS for the HT-1080-NT fibrosarcoma cell line | Potency, µM (highest dose often 46.1 µM), without a hit: top-dose activity, negative = less viability, usual class: cytotoxic | 360,000 compounds, 1.6% hits | HT-1080-NT fibrosarcoma viability, CellTiter-Glo ATP luminescence, 48 h;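 note: NT is the 2HG producing partner of a matched IDH1 knockdown line; 0% = DMSO-treated cells and -100% = media-only wells without cells; nearly all actives have a fitted effect of over 55% in size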
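A 48-hour cytotoxicity screen used HT-1080-NT cells plated 2 hours before compound delivery. ATP-based CellTiter-Glo luminescence measured viability, normalized to DMSO and no-cell controls.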
KB-V1 cytotox – qHTS assay for MDR1-selective chemotherapeutics: Primary screen using the drug-selected MDR subline cells KB-V1; 400,000 compounds, 3.4% hits; KB-V1 MDR cells viability, CellTiter-Glo, 72 h; Potency, µM (top dose mostly 46.1 µM), most hits filed as cytotoxic; AID 1347076, 2019; note: nearly all actives have a fitted effect of over 60% in size
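KB-V1, DMEM (no phenol red) + 10% FBS; cpd pin-transferred, titration series; 72 h, 37 degrees C; CellTiter-Glo, luminescence. Data normalized, curve-fit.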
TDP1 cell CPT – qHTS for Inhibitors of human tyrosyl-DNA phosphodiesterase 1 (TDP1): qHTS in cells in presence of CPT; chicken DT40 Tdp1-/-;hTDP1 cells + 20 nM CPT, ATP luminescence, 48 h; AID 686979, 2013; 420,000 compounds, 12% hits; Potency, µM (doses to about 46.2 µM), for inactives: at the top dose activity change, negative = growth inhibition, actives largely listed as inhibitors; note: nearly all actives have a fitted effect of over 55% in size
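Cell growth measured by CellTiter-Glo luminescence after a minimum 48 h, 37 C compound exposure with 20 nM CPT in Tdp1-knockout DT40 cells stably expressing hTDP1, seeded 400/well; qHTS titration format.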
HT1080 IDH1KD tx – qHTS for induction of synthetic lethality in tumor cells producing 2HG: qHTS for the HT-1080-IDH1KD cell line; HT-1080 IDH1 knockdown viability, ATP luminescence, 48 h; Potency, µM (series often up to 46.1 µM), for inactives: top-dose activity, negative = toxicity, actives largely listed as cytotoxic; 360,000 compounds, 2% hits; AID 686971, 2013;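 note: 0% = DMSO wells and -100% = cell-free medium wells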
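Luminescent ATP read-out (CellTiter-Glo, 10 min at room temperature) after 48 h compound exposure at 37 °C gave viability of IDH1-knockdown HT-1080 cells. Activity was normalised to DMSO and cell-free wells, then fitted as concentration-response curves.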
KB-3-1 tox – qHTS assay for MDR1-selective chemotherapeutics: Primary screen using the parental adenocarcinoma cell KB-3-1; 400,000 compounds, 1.4% hits; Potency, µM (doses to about 46.1 µM), usual class: cytotoxic; KB-3-1 viability, CellTiter-Glo ATP luminescence, 72 h; note: nearly all actives have a fitted effect of over 60% in size
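Here the drug-naive KB-3-1 line serves as comparator for MDR sub-line selectivity; cells received compound titrations, 72 h at 37 °C, then CellTiter-Glo readout.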
TDP1 cell noCPT – qHTS for Inhibitors of human tyrosyl-DNA phosphodiesterase 1 (TDP1): qHTS in cells in absence of CPT; DT40 Tdp1-/- hTDP1 cells, no CPT, ATP luminescence, 48 h; Potency, µM (highest dose often 46.2 µM), inactives show at the highest dose activity change, negative = growth inhibition, hits mostly inhibitors; 420,000 compounds, 15% hits; note: nearly all actives have a fitted effect of over 55% in size
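DT40 Tdp1-/-;hTDP1 cells, no CPT (DMSO vehicle only), 400 cells/well; compounds pin-transferred; ≥48 hr, 37 °C; CellTiter-Glo 30 min RT dark, luminescence read.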
* marks the source's active call; other numbers are inactive results; i = inactive; u = inconclusive; x = no result shown; [ ] = remark or other dose. Calls come from the whole dose curve; as a rule, active = well fitted curve in the direction sought with a large enough effect; inconclusive = small, poorly fitted or top-dose-only effect, or another doubt; inactive = no such curve, though single readings can be large; an effect the other way counts as inactive or inconclusive. Unless noted, % is set by controls: 0 for no effect and ±100 for the full control effect; potency is the fitted concentration of half-maximal effect.

SMILES	HT1080-NT tox	KB-V1 cytotox	TDP1 cell CPT	HT1080 IDH1KD tx	KB-3-1 tox	TDP1 cell noCPT
Cc1nnc(SCC(=O)N(CC(C)C)c2c(N)n(Cc3ccccc3)c(=O)[nH]c2=O)n1N	3%	u	2%	4%	i	3%
COc1cccc(C(=O)Nc2ccc3ccccc3c2)c1	-18%	i	-27%	-23%	i	u
O=C(c1cccs1)N1C[C@H](O)[C@@H](n2cc(-c3ccc(F)cc3)nn2)C[C@@H]1c1ccccc1	2%	i	-22%	2%	i	-9%
Cc1cccc(CSCCNC(=O)CN(c2ccccc2)S(=O)(=O)N(C)C)c1	x	x	u	x	x	21µM*
Cc1nn(-c2ccccc2)c(C)c1/C=N/NC(=O)c1cc(-c2ccc(Cl)s2)[nH]n1	0.63µM*	12µM*	4.6µM*	0.89µM*	2.9µM*	4.1µM*
CC(=O)Nc1ccccc1-c1nc(CNC(=O)c2ccc(-n3cccn3)cc2)c(C)o1	x	x	-13%[9.04 µM]	x	x	-20%
N#Cc1ccc(OCC(O)CN2CCN(c3ncc(C(F)(F)F)cc3Cl)CC2)cc1 (configuration not stated)	u	7.3µM*	u	u	15µM*	15µM*
Fc1ccccc1N1CCN(c2ncnc3nc[nH]c23)CC1	15%	i	-10%	15%	i	2%
Cc1ccc(S(=O)(=O)NC(CC(=O)OCc2ccccc2)C(=O)OCc2ccccc2)cc1 (configuration not stated)	5%	i	-26%	17%	u	u
C=CCSc1nnc2nc3c(nn12)c1cc(C)ccc1n3CC=C	-4%	i	16µM*	6%	i	u
O=C1CCCc2cc3c(cc21)CCCC3	18%	i	-18%	14%	i	-24%
COc1ccc(NC(=O)CN(C)C(=O)/C=C/c2cn(-c3ccccc3)nc2-c2ccc(F)cc2)cc1	-13%	i	u	u	i	23µM*
COc1ccc(C(=O)Nc2cccc3c2CCCC3)cc1	u	i	10µM*	u	23µM*	5.8µM*
c1ccc(-c2nc(-c3nccc4ccccc34)oc2-c2ccccc2)cc1	0%	i	-28%	9%	i	u
COc1ccc(/C=C/c2nc(C#N)c(N3CCCCC3)o2)cc1OC	x	i	23µM*	x	i	16µM*
CN(Cc1ccco1)c1ncnc2ccc(-c3ccccc3C(F)(F)F)cc12	x	x	u	x	x	23µM*
COc1ccccc1N1CCN(C(=O)CCNS(=O)(=O)c2ccc3c(c2)CCN3C(=O)C2CC2)CC1	x	i	16µM*	x	i	23µM*
COCC(C)NC(=O)c1cc2c(=O)n3cccc(C)c3nc2s1 (configuration not stated)	x	i	-18%	x	i	-21%
COc1ccc([N+](=O)[O-])cc1/C=N/Nc1nn[nH]n1	2%	i	u	-3%	i	u
CCN(C(=O)C1CCN(S(=O)(=O)c2ccc3c(c2)CCCN3C(C)=O)CC1)c1cccc(C)c1	x	i	u	x	i	23µM*
Cc1ccc(Nc2nnc(SCC(=O)NC3CC3)s2)cc1	4%[9.24 µM]	i	-1%	-2%	i	15%
COc1ccc(C=C2C(=O)OC(C)(C)OC2=O)cc1OC	-2%	i	-1%	-1%	i	-10%
C=CCOc1ccccc1CN1CCC(Oc2cc(C(=O)NC3CC3)ccc2OC)CC1	-17%	x	u	0%	x	-12%
NC(=O)C1CCCN1Cc1ccc2c(c1)OCO2 (configuration not stated)	13%	i	8%	1%	u	-5%
COCCNC(=O)C1CCN(S(=O)(=O)c2c(C)noc2/C=C/c2cccs2)CC1	12%	i	-19%	13%	i	15%
SMILES	HT1080-NT tox	KB-V1 cytotox	TDP1 cell CPT	HT1080 IDH1KD tx	KB-3-1 tox	TDP1 cell noCPT
CC(NC(=O)c1ccc(CS(C)(=O)=O)cc1)C1CC2CCC1C2 (configuration not stated)	0%	i	-6%	1%	i	-14%
COCCn1c(=O)c(-c2ccccc2)nc2cnc(Oc3ccc(OC)cc3)nc21	x	x	u	x	x	-19%
CCCC(=O)Nc1ccc(Sc2ccc([N+](=O)[O-])cc2)cc1	u	i	2.3µM*	u	i	2.3µM*
Cc1ccc2nc3ccc(N4CCCCCCC4)nn3c(=O)c2c1	6%	u	u	4%	i	u
COc1cc(/C=N/n2c(-c3ccccc3)n[nH]c2=S)cc(OC)c1OC	u	i	2%	u	i	u
Cc1nc(-c2ccccn2)sc1C(=O)Nc1ccc(Cl)c(Cl)c1	-8%	18µM*	u	1%	i	15µM*
CC1CCN(c2ccc(NC(=O)C3CCCN3S(=O)(=O)c3ccc(F)cc3)cc2)CC1 (configuration not stated)	-2%[9.24 µM]	i	18µM*	-2%	i	4.1µM*
CC(=O)NC(Cc1cccc(F)c1)C(=O)NC1CCN(c2nnnn2-c2ccccc2)CC1 (configuration not stated)	-4%	i	0%	-1%	i	-1%
Cc1cc(C(=O)CSc2nc(N)cc(N)n2)c(C)n1-c1cccc(C(F)(F)F)c1	0%	i	23µM*	-1%	i	u
CCOc1ccc(OCCC(=O)N2CCN(S(=O)(=O)c3cccc(F)c3)CC2)cc1	-10%	u	u	-8%	i	u
CCN(CC)c1ccc(/C=C2\CCC(/C=C(/C#N)C(=O)Nc3ccccc3F)=C2N2CCOCC2)cc1	13%	i	2.1µM*	15%	i	2.3µM*
CCOc1ccc(C(=O)COC(=O)C2CCN(c3ccc(C(F)(F)F)cn3)CC2)cc1	5%	i	u	-13%	i	u
COc1ccc(N2CCN(C(=O)c3ccc4c(c3)N(Cc3cccc(Cl)c3)C(=O)c3ccccc3S4(=O)=O)CC2)cc1	x	x	-5%	x	x	-14%
Cc1csc(NC(=O)[C@@H](NC(=O)c2ccccc2)C(C)C)n1	22%	i	u	21%	i	8.2µM*
CC(=O)c1cccc(-c2ccnc3c2CC(C(=O)NCc2ccc(N4CCN(C)CC4)cc2)O3)c1 (configuration not stated)	-12%	i	-40%	-9%	i	u
